Test results as given in PubChem BioAssay (Tox21).
Records with an inconclusive call do not appear. Calls of active or inactive are those of the source. Unless noted, calls come from the whole dose curve; as a rule, active = well fitted curve in the direction sought with a large enough effect in the repeat runs; inconclusive = weak or mixed curves; inactive = no such curve, though single readings can be large; an effect the other way counts as inactive or inconclusive.

Key:
[1] = qHTS assay to identify small molecule antagonists of the sonic hedgehog signaling (Shh) pathway (AID 1259369; calls by dose curve; note: nearly all actives have a fitted effect of over 45% in size)
Outline: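 NIH/3T3-derived Gli1-Luc reporter cells plated 4 h, dosed with compound, then stimulated with conditioned medium for 24 h at 37 C. Firefly luciferase luminescence read after 30 min with detection reagent at room temperature.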

[2] = target: Estrogen receptor beta (Homo sapiens) (UniProt Q92731); assay: qHTS assay to identify small molecule agonists of the estrogen receptor beta (ER-beta) signaling pathway (AID 1259377; active = well fitted activation curve with a large enough effect in the signal ratio in the repeat runs, not every such curve was filed as active; the % refers to the signal ratio)
Outline: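 In HEK293T cells bearing a UAS-beta-lactamase reporter under ER-beta control, DMSO-delivered compounds were incubated for 16 hr at 37C. Activity was detected as fluorescence 2 hours after LiveBLAzer B/G FRET substrate addition.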

[3] = target: Estrogen receptor beta (Homo sapiens) (UniProt Q92731); assay: qHTS assay to identify small molecule antagonists of the estrogen receptor beta (ER-beta) signaling pathway (AID 1259378; active = well fitted inhibition curve with a large enough effect in the signal ratio in the repeat runs, not every such curve was filed as active; the % refers to the signal ratio)
Outline: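 ER-beta-UAS-bla HEK293T (GripTite) cells in 2% charcoal-stripped FBS medium were preincubated 6 hr at 37C, dosed with compound, then stimulated with 1 nM E2 (final) for 16 hr; beta-lactamase reporter read by B/G FRET fluorescence after 2 hr substrate loading.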

[4] = qHTS assay to identify small molecule agonists of the androgen receptor (AR) signaling pathway in the presence of an antagonist - cell viability counter screen (AID 1259379);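 note: MDA-kb2 human breast cancer cells carrying an MMTV luciferase reporter; series mostly up to about 92 µM; nearly all actives have a fitted effect of over 25% in size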
Outline: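 MDA-kb2 cells (MMTV-luciferase, AR/GR), 3,000/well, 5 h attachment, then 3.0 µM nilutamide (final) and compounds at 15 concentrations. Viability by CellTiter-Fluor fluorescence after 16 h at 37 °C, 0% CO2, in the reporter wells.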

[5] = qHTS assay to identify small molecule agonists of the estrogen receptor beta (ER-beta) signaling pathway - cell viability counter screen (AID 1259380); note: nearly all actives have a fitted effect of over 30% in size
Outline: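 ER-beta-UAS-bla HEK293T cells in medium with 2% charcoal-stripped FBS, pre-incubated 6 hr, then treated 16 hr at 37C. Cytotoxicity read in the same wells by CellTiter-Glo luminescence after 30 min at room temperature.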

[6] = qHTS assay to identify small molecule antagonists of the estrogen receptor beta (ER-beta) signaling pathway - cell viability counter screen (AID 1259382); note: series mostly up to about 92 µM; nearly all actives have a fitted effect of over 55% in size
Outline: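 ER-beta-UAS-bla HEK293T cells in 2% charcoal-stripped FBS medium, treated with compound plus 1 nM 17-beta-estradiol for 16 h at 37C. Viability read by CellTiter-Glo luminescence after 30 min at room temperature in the same wells.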

[7] = target: Estrogen receptor (Homo sapiens) (UniProt P03372); assay: qHTS assay to identify small molecule agonists of the estrogen receptor alpha (ER-alpha) signaling pathway in the presence of an antagonist (AID 1259383; calls by dose curve; note: top concentration of the series differs between compounds; nearly all actives have a fitted effect of over 15% in size)
Outline: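 VM7Luc4E2 cells express endogenous full-length ER-alpha with an ERE-luciferase reporter and were hormone-deprived for 5 days. Compounds at 15 concentrations were added with 10.0nM ICI-182,780 for 22hr at 37C. Luminescence was read with ONE-Glo.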

[8] = qHTS assay to identify small molecule agonists or antagonists of the thyroid stimulating hormone receptor (TSHR) signaling pathway - wild type cell line counter screen (AID 1259384; calls by dose curve)
Outline: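 Wild-type HEK293 cells were plated 18 h at 37 C/5% CO2, pin-dosed with compound plus Ro20-1724 medium, held 30 min at room temperature, then given cAMP-d2 and anti-cAMP-cryptate; fluorescence was read after 1 h. Fifteen concentrations, triplicate.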

[9] = target: Thyrotropin receptor (Homo sapiens) (UniProt P16473); assay: qHTS assay to identify small molecule antagonists of the thyroid stimulating hormone receptor (TSHR) signaling pathway (AID 1259385; calls by dose curve; note: nearly all actives have a fitted effect of over 20% in size)
Outline: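 TSHR-HEK293 cells were plated and held 18 h at 37C/5% CO2, then given compound plus Ro20-1724 and stimulated with TSH at 1.5 ng/mL final. After 30 min at room temperature, cAMP was detected with cAMP-d2/anti-cAMP-cryptate (1 h) by fluorescence.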

[10] = qHTS assay to identify small molecule agonists of the estrogen receptor alpha (ER-alpha) signaling pathway in the presence of an antagonist - cell viability counter screen (AID 1259386);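 note: series mostly up to about 92 µM; cells exposed to compounds for 22 h at 37 °C before the viability read; nearly all actives have a fitted effect of over 30% in size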
Outline: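 Cell viability in VM7Luc4E2 cells (endogenous full-length ER-alpha) measured by CellTiter-Fluor fluorescence in the same wells as the luciferase screen. Cells pre-cultured 5 days in charcoal-stripped serum, then treated 22 h with compounds at 15 concentrations plus 10.0nM ICI-182,780.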

[11] = target: Progesterone receptor (Homo sapiens) (UniProt P06401); assay: qHTS assay to identify small molecule agonists of the progesterone receptor (PR) signaling pathway (AID 1346784; calls by dose curve; note: nearly all actives have a fitted effect of over 30% in size)
Outline: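 Using charcoal-stripped serum (2%) to limit endogenous steroids, PR-UAS-bla HEK 293T cells received compounds for 16 hr at 37C after 6 hr plating; beta-lactamase FRET fluorescence was recorded following 2 hr substrate loading at room temperature.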

[12] = target: Progesterone receptor (Homo sapiens) (UniProt P06401); assay: qHTS assay to identify small molecule antagonists of the progesterone receptor (PR) signaling pathway (AID 1346795; active = well fitted inhibition curve with a large enough effect in the signal ratio in the repeat runs, not every such curve was filed as active; the % refers to the signal ratio)
Outline: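 Inhibition of R5020-induced (1 nM final) beta-lactamase reporter signal in PR-UAS-bla HEK293T cells was scored by FRET fluorescence after overnight (16 hr) compound treatment.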

[13] = qHTS assay to identify small molecule antagonists of the progesterone receptor (PR) signaling pathway - cell viability counter screen (AID 1346798); note: series mostly up to about 92 µM; nearly all actives have a fitted effect of over 50% in size
Outline: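 ATP content as viability readout: CellTiter-Glo luminescence, 30 min room temperature, in PR-UAS-bla HEK293T cells after 16 hr compound/R5020 treatment at 37C and 5% CO2.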

[14] = qHTS assay to identify small molecule agonists of the progesterone receptor (PR) signaling pathway - cell viability counter screen (AID 1346799; calls by dose curve; note: nearly all actives have a fitted effect of over 45% in size)
Outline: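 Cytotoxicity in PR-bla HEK293T cells: 16 h compound, 37C; CellTiter-Glo added post-FRET read; luminescence after 30 min RT.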

[15] = qHTS assay to identify small molecule antagonists of the TGF-beta/Smad signaling pathway - cell viability counter screen (AID 1346824); note: nearly all actives have a fitted effect of over 50% in size
Outline: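 SBE-bla HEK 293T cells were plated overnight at 37 C, then given compounds in DMSO plus TGF-beta1 (added as 0.25 ng/mL solution) for 5 hr. After the bla read, CellTiter-Glo was added to the same wells and luminescence read after 30 min at room temperature.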

[16] = qHTS assay to identify small molecule agonists of the TGF-beta/Smad signaling pathway - cell viability counter screen (AID 1346829); note: top concentration of the series differs between compounds; nearly all actives have a fitted effect of over 45% in size
Outline: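 Compound-treated SBE-bla HEK 293T cells (5 hr, 37 C) were assessed for viability with CellTiter-Glo in parallel with the reporter read.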

[17] = qHTS assay to identify small molecule agonists of the TGF-beta/Smad signaling pathway (AID 1346859; active = well fitted activation curve with a large enough effect in the signal ratio in the repeat runs, not every such curve was filed as active; the % refers to the signal ratio; note: series mostly up to about 77 µM)
Outline: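 Stable Smad binding element-beta-lactamase HEK 293T cells; 5 hr compound exposure at 37 C under 5% CO2; 2 hr room-temperature substrate step; fluorescence excited at 405 nm, collected at 460 nm and 530 nm.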

[18] = target: Thyrotropin-releasing hormone receptor (Homo sapiens) (UniProt P34981); assay: qHTS assay to identify small molecule antagonists of the thyrotropin-releasing hormone receptor (TRHR) signaling pathway (AID 1346877; active = well fitted inhibition curve with a large enough effect in the repeat runs, not every such curve was filed as active; note: series mostly up to about 51 µM)
Outline: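 TRHR-expressing HEK293 cells loaded with calcium dye for 2 h at 37 C; compounds pre-incubated 5 min at room temperature before TRH challenge at 1 nM final. Intracellular calcium fluorescence read kinetically for 3 min; 15 concentrations in triplicate.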

[19] = target: Thyrotropin-releasing hormone receptor (Homo sapiens) (UniProt P34981); assay: qHTS assay to identify small molecule agonists of the thyrotropin-releasing hormone receptor (TRHR) signaling pathway (AID 1346891; calls by dose curve; note: series mostly up to about 58 µM)
Outline: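 In 1536-format, 1500 TRHR-Hek293 cells per well grew 18 h, took up calcium dye for 2 h at 37 °C, received compound, and were read kinetically; 15-point titrations, triplicates.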

[20] = target: Androgen receptor (Homo sapiens) (UniProt P10275); assay: qHTS assay to identify small molecule agonists of the androgen receptor (AR) signaling pathway in the presence of an antagonist (AID 1259381; calls by dose curve; note: nearly all actives have a fitted effect of over 15% in size)
Outline: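 MDA-kb2 cells carrying MMTV-luciferase (AR/GR responsive), 3,000 cells/well, co-treated with 3.0 uM nilutamide final. Compounds at 15 concentrations, 16 hr at 37C without CO2. Luciferase luminescence read after 30 min with ONE-Glo.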
% is set by controls: 0 for no effect and ±100 for the full control effect.

Estrogen receptor beta (Homo sapiens), sequence (Q92731 whole entry, looked up): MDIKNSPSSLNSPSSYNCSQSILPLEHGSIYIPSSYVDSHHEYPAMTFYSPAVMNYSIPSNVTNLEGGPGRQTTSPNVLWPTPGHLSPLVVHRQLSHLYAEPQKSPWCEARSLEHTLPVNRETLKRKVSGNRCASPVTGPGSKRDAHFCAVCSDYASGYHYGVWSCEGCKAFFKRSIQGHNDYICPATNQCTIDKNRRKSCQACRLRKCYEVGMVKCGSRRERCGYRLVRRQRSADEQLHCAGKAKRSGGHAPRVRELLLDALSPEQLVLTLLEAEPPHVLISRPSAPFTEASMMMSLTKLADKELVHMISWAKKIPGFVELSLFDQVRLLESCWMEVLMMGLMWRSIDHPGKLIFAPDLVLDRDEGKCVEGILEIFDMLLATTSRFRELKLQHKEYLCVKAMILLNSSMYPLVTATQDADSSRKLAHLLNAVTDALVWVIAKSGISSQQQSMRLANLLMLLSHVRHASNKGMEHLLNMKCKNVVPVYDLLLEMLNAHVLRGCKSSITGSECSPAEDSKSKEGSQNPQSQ
Estrogen receptor (Homo sapiens), sequence (P03372 whole entry, looked up): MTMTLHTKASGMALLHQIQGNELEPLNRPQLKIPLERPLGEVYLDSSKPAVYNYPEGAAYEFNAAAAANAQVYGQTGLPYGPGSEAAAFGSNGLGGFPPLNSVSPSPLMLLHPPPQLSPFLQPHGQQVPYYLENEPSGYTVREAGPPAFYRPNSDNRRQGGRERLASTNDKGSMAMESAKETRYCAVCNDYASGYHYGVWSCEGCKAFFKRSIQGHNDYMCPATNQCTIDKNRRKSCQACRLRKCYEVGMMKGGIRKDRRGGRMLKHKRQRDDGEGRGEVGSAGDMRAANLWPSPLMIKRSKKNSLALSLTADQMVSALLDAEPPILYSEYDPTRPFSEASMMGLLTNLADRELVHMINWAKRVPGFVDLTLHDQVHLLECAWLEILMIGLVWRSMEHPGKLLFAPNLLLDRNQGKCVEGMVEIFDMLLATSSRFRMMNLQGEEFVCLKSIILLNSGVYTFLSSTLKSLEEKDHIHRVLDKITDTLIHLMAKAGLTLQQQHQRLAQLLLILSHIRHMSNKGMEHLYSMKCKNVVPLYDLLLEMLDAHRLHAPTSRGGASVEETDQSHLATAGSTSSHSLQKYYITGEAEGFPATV
Thyrotropin-releasing hormone receptor (Homo sapiens), sequence (P34981 whole entry, looked up): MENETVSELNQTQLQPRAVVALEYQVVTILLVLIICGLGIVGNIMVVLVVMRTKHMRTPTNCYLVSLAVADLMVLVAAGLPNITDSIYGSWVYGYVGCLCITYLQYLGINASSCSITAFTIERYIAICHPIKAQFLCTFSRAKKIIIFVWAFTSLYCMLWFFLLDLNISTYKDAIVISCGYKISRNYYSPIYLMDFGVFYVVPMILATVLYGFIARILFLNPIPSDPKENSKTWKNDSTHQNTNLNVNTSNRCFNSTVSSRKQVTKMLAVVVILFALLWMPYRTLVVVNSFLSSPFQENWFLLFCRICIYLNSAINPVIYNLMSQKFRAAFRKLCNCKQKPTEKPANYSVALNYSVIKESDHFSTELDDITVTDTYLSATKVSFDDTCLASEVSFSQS
Progesterone receptor (Homo sapiens), sequence (P06401 whole entry, looked up): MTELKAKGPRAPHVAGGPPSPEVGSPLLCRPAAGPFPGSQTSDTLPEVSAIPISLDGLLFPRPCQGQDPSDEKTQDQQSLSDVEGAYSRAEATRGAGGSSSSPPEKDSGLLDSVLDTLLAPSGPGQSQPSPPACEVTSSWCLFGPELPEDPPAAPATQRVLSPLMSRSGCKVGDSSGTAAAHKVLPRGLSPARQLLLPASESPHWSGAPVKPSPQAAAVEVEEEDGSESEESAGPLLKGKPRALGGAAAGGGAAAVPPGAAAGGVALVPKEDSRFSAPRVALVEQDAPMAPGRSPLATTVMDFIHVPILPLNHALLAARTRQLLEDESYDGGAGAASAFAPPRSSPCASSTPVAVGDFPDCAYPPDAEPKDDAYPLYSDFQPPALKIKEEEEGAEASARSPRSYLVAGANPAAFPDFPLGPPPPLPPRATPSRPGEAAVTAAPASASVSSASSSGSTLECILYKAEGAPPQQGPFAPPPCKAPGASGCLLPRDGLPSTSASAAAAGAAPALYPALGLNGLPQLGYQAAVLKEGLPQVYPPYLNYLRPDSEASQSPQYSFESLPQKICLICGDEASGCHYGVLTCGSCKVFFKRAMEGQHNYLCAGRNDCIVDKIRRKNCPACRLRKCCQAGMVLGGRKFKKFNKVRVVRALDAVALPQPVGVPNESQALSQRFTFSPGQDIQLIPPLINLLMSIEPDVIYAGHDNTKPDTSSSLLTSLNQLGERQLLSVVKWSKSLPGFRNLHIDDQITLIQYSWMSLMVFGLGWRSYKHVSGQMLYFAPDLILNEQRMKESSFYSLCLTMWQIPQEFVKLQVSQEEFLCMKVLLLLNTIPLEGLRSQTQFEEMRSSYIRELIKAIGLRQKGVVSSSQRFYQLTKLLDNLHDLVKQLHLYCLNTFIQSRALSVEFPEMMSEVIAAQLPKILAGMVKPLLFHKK
Thyrotropin receptor (Homo sapiens), sequence (P16473 whole entry, looked up): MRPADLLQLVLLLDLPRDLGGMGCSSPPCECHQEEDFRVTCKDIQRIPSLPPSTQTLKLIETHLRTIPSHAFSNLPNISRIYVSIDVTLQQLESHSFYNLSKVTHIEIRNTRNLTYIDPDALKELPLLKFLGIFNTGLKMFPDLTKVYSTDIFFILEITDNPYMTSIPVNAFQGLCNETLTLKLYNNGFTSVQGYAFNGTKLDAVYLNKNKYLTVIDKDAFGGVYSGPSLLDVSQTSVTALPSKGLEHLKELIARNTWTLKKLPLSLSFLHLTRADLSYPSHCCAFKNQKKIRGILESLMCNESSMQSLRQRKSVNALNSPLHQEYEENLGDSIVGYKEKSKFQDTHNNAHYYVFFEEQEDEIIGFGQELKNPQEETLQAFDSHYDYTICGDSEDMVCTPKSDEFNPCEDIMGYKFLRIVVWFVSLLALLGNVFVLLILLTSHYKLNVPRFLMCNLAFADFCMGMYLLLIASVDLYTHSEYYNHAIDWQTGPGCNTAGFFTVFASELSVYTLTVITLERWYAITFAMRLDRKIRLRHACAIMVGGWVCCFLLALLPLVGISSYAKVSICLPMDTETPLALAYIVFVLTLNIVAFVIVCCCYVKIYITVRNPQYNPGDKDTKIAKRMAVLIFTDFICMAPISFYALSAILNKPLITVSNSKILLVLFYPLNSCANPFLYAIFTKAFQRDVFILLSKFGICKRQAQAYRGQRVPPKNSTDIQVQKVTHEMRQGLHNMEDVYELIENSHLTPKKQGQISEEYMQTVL
Androgen receptor (Homo sapiens), sequence (P10275 whole entry, looked up): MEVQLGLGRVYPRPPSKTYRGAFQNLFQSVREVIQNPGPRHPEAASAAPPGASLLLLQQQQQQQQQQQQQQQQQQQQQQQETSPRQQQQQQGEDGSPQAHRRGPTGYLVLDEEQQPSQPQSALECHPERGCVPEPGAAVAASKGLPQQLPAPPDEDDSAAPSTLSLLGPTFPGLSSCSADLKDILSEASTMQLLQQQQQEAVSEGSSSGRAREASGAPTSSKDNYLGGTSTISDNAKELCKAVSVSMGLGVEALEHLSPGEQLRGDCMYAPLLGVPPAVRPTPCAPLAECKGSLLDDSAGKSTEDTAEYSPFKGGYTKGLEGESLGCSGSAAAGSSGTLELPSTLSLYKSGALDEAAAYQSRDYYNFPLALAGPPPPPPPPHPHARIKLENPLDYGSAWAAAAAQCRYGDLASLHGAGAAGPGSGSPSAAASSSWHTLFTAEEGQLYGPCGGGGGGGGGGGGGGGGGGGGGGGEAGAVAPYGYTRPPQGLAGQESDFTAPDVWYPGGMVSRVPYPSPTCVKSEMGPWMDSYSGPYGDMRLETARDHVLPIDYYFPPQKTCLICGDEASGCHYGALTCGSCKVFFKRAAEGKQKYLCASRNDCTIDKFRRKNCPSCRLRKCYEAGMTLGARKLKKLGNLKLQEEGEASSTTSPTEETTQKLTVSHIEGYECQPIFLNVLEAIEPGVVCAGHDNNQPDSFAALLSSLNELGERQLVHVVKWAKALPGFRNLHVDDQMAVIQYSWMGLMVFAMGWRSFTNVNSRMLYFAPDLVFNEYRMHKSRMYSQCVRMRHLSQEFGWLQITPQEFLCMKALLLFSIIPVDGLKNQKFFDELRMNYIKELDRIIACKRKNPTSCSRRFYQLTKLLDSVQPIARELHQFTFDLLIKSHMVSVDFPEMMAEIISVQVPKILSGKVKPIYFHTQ

O=Cc1ccc(CO)o1
inactive: Potency [1] | Potency [2] | Potency [3] | Potency [4] | Potency [5] | Potency [6] | Potency [7] | Potency [8] | Potency [9] | Potency [10] | Potency [11] | Potency [12] | Potency [13] | Potency [14] | Potency [15] | Potency [16] | Potency [17] | Potency [18] | outcome [19]

COc1c(Cl)ccc(Cl)c1C(=O)O
inactive: Potency [1] | Potency [2] | Potency [3] | Potency [4] | Potency [5] | Potency [6] | Potency [7] | Potency [8] | Potency [9] | Potency [10] | Potency [11] | Potency [12] | Potency [13] | Potency [14] | Potency [15] | Potency [16] | Potency [17] | Potency [18] | outcome [19]

CCCCCCCCCCCC(=O)N(C)CC(=O)O
inactive: Potency [1] | Potency [2] | activity, negative = inhibition [3] 1.54% [at 8.39 µM] | Potency [4] | activity change, negative = cytotoxicity [5] -3.5% [at 8.39 µM] | Potency [6] | Potency [7] | Potency [8] | Potency [9] | Potency [10] | Potency [11] | Potency [12] | activity change, negative = cytotoxicity [13] 0.0198% [at 8.39 µM] | Potency [14] | Potency [15] | Potency [16] | Potency [17]

COCN(COC)c1nc(N(COC)COC)nc(N(COC)COC)n1
inactive: Potency [1] | Potency [2] | Potency [3] | Potency [4] | Potency [5] | Potency [6] | Potency [7] | Potency [8] | Potency [9] | Potency [10] | Potency [11] | Potency [12] | Potency [13] | Potency [14] | Potency [15] | Potency [16] | Potency [17] | Potency [18] | outcome [19]

CC(=O)CC(=O)N(C)C
inactive: Potency [1] | Potency [2] | Potency [3] | Potency [4] | Potency [5] | Potency [6] | Potency [7] | Potency [9] | Potency [10] | Potency [11] | Potency [12] | Potency [13] | Potency [14] | Potency [15] | Potency [16] | Potency [17] | Potency [18] | outcome [19]

CCCCCCCCC(=O)O
inactive: Potency [1] | Potency [2] | Potency [3] | Potency [4] | Potency [5] | Potency [6] | Potency [7] | Potency [8] | Potency [9] | Potency [10] | Potency [11] | Potency [13] | Potency [14] | Potency [15] | Potency [16] | Potency [17] | Potency [18] | outcome [19]

C1CCCNCC1
inactive: Potency [1] | Potency [2] | Potency [3] | Potency [4] | Potency [5] | Potency [6] | Potency [7] | Potency [8] | Potency [9] | Potency [10] | Potency [11] | Potency [12] | Potency [13] | Potency [14] | Potency [15] | Potency [16] | Potency [17] | Potency [18] | outcome [19]

OCC(O)CS (centres undefined)
inactive: Potency [1] | Potency [2] | Potency [3] | Potency [4] | Potency [5] | outcome [20] | Potency [6] | Potency [7] | Potency [8] | Potency [9] | Potency [10] | Potency [11] | Potency [12] | Potency [13] | Potency [14] | Potency [15] | Potency [16] | Potency [17] | Potency [18] | outcome [19]
